Source: PubChem BioAssay
Activity calls are given as the source filed them.

Legend:
[1] = system: Plasmodium falciparum Sir2 (PF13_0152, Sir2A); test: Plasmodium falciparum Sir2A binding compounds – biochemical, small-molecule microarray, 635 nm fluorescence, primary screen (AID 1098); conditions: fluorescence 635 nm, higher = more signal;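 further: score merges spot fluorescence intensity with its signal-to-noise ratio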
[2] = probe aDKK1 binding to arrayed compounds – biochemical, biotinylated probe, 635/667 nm fluorescence, primary screen (AID 1099); conditions: small-molecule microarray, higher = more signal;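 further: score merges 667nm spot fluorescence with signal to noise across triplicate slides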
[3] = probe aCHRDL2 binding to arrayed compounds – biochemical, biotinylated probe, 635/667 nm fluorescence, primary screen (AID 1100); conditions: small-molecule microarray, higher = more signal
[4] = change in splice reporter luminescence, either direction, cell-based, HEK293, spliceosome inhibition project, primary screen (AID 1101); conditions: HEK293 splicing luciferase reporter, 24 h, higher = more signal, called active from +8 up or from −8 down;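 further: HEK293 cells carrying a splicing-competent luciferase reporter gene; test concentration not given here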
[5] = biological target: Fibroblast growth factor 10 (Homo sapiens) (UniProt O15520); test: compounds binding fibroblast growth factor 10 – biochemical, small-molecule microarray, 635 nm fluorescence, primary screen (AID 1102); conditions: FGF10 binding, fluorescence 635 nm, higher = more signal
[6] = system: glycogen synthase kinase-3 (GSK3A per assay name; protocol says GSK3B); test: compounds binding glycogen synthase kinase-3 – biochemical, small-molecule microarray, 635 nm fluorescence, GSK3A, primary screen (AID 1103); conditions: fluorescence 635 nm, higher = more signal; further: the record names both GSK3A and GSK3B
[7] = biological target: Epidermal growth factor receptor (Homo sapiens) (UniProt P00533); test: compounds binding epidermal growth factor receptor – biochemical, small-molecule microarray, 635 nm fluorescence, primary screen (AID 1104); conditions: EGFR binding, higher = more signal;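 further: score merges 667 nm emission intensity with spot signal to noise over triplicate slides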
[8] = biological target: Follistatin-related protein 3 (Homo sapiens) (UniProt O95633); test: compounds binding follistatin-related protein 3 – biochemical, small-molecule microarray, 635 nm fluorescence, primary screen (AID 1105); conditions: FSTL3 binding, higher = more signal;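 further: score merges emission near 667 nm and signal to noise per printed spot across three slides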
[9] = biological target: Dickkopf-related protein 1 (Homo sapiens) (UniProt O94907); test: small molecules binding DKK1 protein – biochemical, small-molecule microarray, 635 nm fluorescence scan, primary screen (AID 1106); conditions: higher = more signal;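 further: score merges emission near 667 nm with signal to noise over three replicate slides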
[10] = system: Inhibin beta A chain (activin A); test: small molecules binding activin A – biochemical, small-molecule microarray, 635 nm fluorescence scan, primary screen (AID 1107); conditions: INHBA, higher = more signal;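 further: mouse activin A protein probed at 4.33 µg/mL on printed slides; score merges bound-protein fluorescence near 667 nm with spot signal-to-noise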
[11] = system: Human papillomavirus type 1a protein E7 (residues 44-93); test: small molecules binding HPV E7 44-93 – biochemical, small-molecule microarray, residues 44-93, 635 nm fluorescence, primary screen (AID 1108); conditions: fluorescence 635 nm, higher = more signal;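 further: E7 fragment applied at 1 µg/mL in TBST for 1 h at 4 C; score combines spot fluorescence with its signal to noise ratio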
[12] = hepatitis C replication reporter changes, two-sided – Huh7 cells, luciferase reporter, HCV replication inhibitor project, primary screen (AID 1109); conditions: Huh7 HCV replicon luciferase reporter, 48 h; higher = more signal;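 further: huh7 hepatoma cells harbouring a luciferase neomycin HCV replicon reporter; luciferase luminescence as measure of HCV replicon replication; test concentration not given here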
[13] = biological target: Left-right determination factor 2 (Homo sapiens) (UniProt O00292); test: small molecules binding LEFTY2 protein – biochemical, small-molecule microarray, 635 nm fluorescence scan, primary screen (AID 1110); conditions: higher = more signal
[14] = biological target: Calmodulin-1 (Homo sapiens) (UniProt P0DP23); test: small molecules binding calmodulin-1 with EGTA – biochemical, small-molecule microarray, Cy5-labelled CALM1, profiling panel (AID 1111); conditions: Cy5-CALM1 binding fluorescence, higher = more signal;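 further: labelled calmodulin applied in Tris saline Tween buffer holding calcium plus EGTA and DTT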
[15] = biological target: Calmodulin-1 (Homo sapiens) (UniProt P0DP23); test: small molecules binding Ca-loaded calmodulin-1 – biochemical, small-molecule microarray, Cy5-labelled CALM1, plus calcium, artefact control for SMM control-protein annotation, profiling panel (AID 1112); conditions: Cy5-CALM1 binding fluorescence, higher = more signal;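 further: score merges spot fluorescence with signal to noise from triplicate slides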
[16] = probe aWnt5a binding to arrayed compounds – biochemical, biotinylated probe, 635/667 nm fluorescence, primary screen (AID 1113); conditions: small-molecule microarray, higher = more signal;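 further: score merges 667 nm fluorescence intensity with signal-to-noise per printed feature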
[17] = probe aShh binding to arrayed compounds – biochemical, biotinylated probe, 635/667 nm fluorescence, primary screen (AID 1114); conditions: small-molecule microarray, higher = more signal;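 further: probe is biotin-labelled aShh protein from a stem cell growth factor screen; measures binding of labelled protein to compounds printed on the slide; score merges feature fluorescence at 667 nm with signal-to-noise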
[18] = probe aNog binding to arrayed compounds – biochemical, biotinylated probe, 635/667 nm fluorescence, primary screen (AID 1115); conditions: small-molecule microarray, higher = more signal;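 further: probe is biotinylated aNog protein used at 0.15 µg/mL for 1 h at 4 C; z-score combines 667 nm fluorescence of each spot with its signal to noise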
[19] = biological target: Torsin-1A-interacting protein 1 (Homo sapiens) (UniProt Q5JTV8); test: compound microarray binding of lysate hLAP1 – cell lysate, small-molecule microarray, COS7 lysate, 635/667 nm fluorescence, primary screen (AID 1116); conditions: 635 nm fluorescence, higher = more signal
[20] = biological target: Alpha-bungarotoxin (Bungarus multicinctus) (UniProt P60615); test: compounds binding labelled alpha-BTX control protein – biochemical, small-molecule microarray, Alexa647 label, 635/667 nm fluorescence, artefact control for SMM control protein annotation, profiling panel (AID 1117); conditions: alpha-BTX-A647 binding fluorescence, higher = more signal
Chain of Alpha-bungarotoxin (Bungarus multicinctus) (P60615 whole entry, looked up): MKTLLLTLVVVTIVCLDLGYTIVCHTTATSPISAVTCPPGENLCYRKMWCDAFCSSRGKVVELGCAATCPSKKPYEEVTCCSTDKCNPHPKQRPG

Chain of Fibroblast growth factor 10 (Homo sapiens) (O15520 whole entry, looked up): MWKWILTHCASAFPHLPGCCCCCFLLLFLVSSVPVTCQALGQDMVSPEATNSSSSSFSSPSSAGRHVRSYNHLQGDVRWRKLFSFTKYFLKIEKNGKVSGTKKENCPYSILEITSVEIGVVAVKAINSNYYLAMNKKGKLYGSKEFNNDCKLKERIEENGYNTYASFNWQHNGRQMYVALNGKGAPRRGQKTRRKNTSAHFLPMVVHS
Chain of Left-right determination factor 2 (Homo sapiens) (O00292 whole entry, looked up): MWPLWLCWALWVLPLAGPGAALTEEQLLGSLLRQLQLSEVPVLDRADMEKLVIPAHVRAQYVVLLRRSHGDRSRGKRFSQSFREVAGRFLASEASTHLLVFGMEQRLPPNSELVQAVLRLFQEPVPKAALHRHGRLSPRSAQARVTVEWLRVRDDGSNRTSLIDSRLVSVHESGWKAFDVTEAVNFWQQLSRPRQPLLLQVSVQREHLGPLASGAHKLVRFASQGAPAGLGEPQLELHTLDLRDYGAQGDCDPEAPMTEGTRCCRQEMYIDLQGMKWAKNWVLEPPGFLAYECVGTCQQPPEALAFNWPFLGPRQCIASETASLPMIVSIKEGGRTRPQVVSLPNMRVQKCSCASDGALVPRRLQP
Chain of Follistatin-related protein 3 (Homo sapiens) (O95633 whole entry, looked up): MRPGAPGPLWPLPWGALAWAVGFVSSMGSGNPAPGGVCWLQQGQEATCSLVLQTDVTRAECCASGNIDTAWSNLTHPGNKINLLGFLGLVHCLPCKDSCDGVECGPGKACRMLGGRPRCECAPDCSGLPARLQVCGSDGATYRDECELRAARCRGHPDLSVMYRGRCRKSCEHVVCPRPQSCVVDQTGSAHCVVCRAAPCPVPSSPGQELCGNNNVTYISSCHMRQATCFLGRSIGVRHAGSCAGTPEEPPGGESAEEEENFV
Chain of Torsin-1A-interacting protein 1 (Homo sapiens) (Q5JTV8 whole entry, looked up): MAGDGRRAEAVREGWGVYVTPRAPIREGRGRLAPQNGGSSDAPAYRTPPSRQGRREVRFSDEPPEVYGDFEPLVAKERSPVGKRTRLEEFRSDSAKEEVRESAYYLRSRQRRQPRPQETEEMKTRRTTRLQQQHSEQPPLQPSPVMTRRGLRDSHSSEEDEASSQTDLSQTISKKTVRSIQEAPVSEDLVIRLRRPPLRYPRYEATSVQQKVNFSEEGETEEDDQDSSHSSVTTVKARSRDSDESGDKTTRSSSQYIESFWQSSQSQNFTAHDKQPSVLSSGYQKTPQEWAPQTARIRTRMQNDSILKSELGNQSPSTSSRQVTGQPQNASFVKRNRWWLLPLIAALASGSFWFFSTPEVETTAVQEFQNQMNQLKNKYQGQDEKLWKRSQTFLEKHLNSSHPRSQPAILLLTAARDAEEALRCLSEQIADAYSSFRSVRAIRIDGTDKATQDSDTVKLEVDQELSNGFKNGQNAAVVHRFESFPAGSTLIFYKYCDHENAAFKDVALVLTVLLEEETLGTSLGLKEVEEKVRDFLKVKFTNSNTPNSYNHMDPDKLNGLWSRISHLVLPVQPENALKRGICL
Chain of Dickkopf-related protein 1 (Homo sapiens) (O94907 whole entry, looked up): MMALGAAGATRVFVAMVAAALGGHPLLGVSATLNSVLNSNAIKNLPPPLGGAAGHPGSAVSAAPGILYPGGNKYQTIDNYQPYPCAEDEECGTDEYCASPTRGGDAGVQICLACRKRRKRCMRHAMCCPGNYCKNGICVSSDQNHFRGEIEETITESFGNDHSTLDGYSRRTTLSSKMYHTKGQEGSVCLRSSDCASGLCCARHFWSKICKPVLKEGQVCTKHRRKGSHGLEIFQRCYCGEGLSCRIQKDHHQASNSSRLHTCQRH
Chain of Epidermal growth factor receptor (Homo sapiens) (P00533 whole entry, looked up): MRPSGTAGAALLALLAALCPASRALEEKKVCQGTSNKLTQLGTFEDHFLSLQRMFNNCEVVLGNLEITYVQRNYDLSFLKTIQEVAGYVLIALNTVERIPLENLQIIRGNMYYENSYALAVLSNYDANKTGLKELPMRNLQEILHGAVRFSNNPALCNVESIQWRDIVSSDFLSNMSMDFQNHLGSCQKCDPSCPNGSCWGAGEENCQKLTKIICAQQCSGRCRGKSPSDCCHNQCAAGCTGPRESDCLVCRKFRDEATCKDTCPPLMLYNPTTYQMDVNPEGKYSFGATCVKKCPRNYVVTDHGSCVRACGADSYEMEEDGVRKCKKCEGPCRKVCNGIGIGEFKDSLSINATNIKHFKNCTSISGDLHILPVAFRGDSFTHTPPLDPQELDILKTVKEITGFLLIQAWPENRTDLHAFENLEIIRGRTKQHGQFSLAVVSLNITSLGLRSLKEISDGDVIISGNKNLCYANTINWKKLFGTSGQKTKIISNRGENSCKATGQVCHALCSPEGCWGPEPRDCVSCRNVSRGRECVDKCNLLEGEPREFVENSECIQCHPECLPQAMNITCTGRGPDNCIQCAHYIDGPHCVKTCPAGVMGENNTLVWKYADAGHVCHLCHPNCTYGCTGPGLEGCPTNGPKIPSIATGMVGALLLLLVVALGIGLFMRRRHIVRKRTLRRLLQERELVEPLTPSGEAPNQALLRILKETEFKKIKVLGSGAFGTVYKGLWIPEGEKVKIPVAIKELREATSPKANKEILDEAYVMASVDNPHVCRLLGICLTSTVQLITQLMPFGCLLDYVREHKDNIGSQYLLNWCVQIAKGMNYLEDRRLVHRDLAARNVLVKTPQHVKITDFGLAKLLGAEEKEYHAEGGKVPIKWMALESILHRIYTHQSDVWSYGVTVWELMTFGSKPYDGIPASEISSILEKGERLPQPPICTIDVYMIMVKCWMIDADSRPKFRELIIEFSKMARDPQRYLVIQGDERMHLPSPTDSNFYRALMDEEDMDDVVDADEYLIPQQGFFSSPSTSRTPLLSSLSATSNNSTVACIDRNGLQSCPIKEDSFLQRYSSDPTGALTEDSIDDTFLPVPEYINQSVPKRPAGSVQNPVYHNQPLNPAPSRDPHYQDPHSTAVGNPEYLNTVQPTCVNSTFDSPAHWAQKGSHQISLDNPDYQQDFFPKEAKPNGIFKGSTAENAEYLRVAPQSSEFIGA

SMILES | composite z-score [1] | composite z-score [2] | composite z-score [3] | z-score [4] | composite z-score [5] | composite z-score [6] | composite z-score [7] | composite z-score [8] | composite z-score [9] | composite z-score [10] | composite z-score [11] | z-score [12] | composite z-score [13] | composite z-score [14] | composite z-score [15] | composite z-score [16] | composite z-score [17] | composite z-score [18] | composite z-score [19] | composite z-score [20]
COCCCN1C(=O)[C@@]2(c3ccc([N+](=O)[O-])cc3)CC(=O)N(CC34CC5CC(CC(C5)C3)C4)[C@@H]2c2ccc(CO)cc21 | 1.47 | -0.183 | -0.0705 | -0.515 (inactive) | 0.329 | 0.541 | -0.557 | 0.458 | -0.104 | 0.405 | 0.372 | -0.445 | -0.407 | -0.226 | -0.406 | -0.096 | -0.291 | -0.461 | -0.507 | 0.241
COCCn1c(C(=O)N(C)C)cc2c1C[C@H]1CN(C(=O)c3ccccc3)[C@@](Cc3ccc(OC)cc3)(C(=O)OC)[C@@H]21 | 0.816 | 0.785 | 1.34 | -0.346 (inactive) | 0.26 | 0.22 | 0.0351 | 0.324 | -0.745 | 1.21 | 1.38 | -1.27 | 0.0756 | 0.572 | 0.25 | 0.0431 | 0.204 | 0.919 | 0.357 | 0.0924
C=C(COC)C(=O)CC[C@H](OC(=O)c1cccnc1)c1ccc(OCCO)cc1 | 0.745 | -0.163 | -0.139 | -0.319 (inactive) | 1.08 | 0.538 | 0.163 | 1.03 | 0.624 | 0.472 | 1.27 | -0.345 | 0.65 | -0.395 | -1.33 | -0.176 | -0.379 | -0.0762 | 2.53 | 0.994
CCCC[C@H]1OB(O)C[C@H]2C1=C(COc1ccccc1)C[C@H]1C(=O)C=CC(=O)[C@H]12 | 0.268 | 1.07 | -0.56 | -0.171 (inactive) | 0.638 | 0.474 | 0.286 | 1.02 | 0.966 | 0.825 | 0.0194 | -1.36 | 0.406 | -0.415 | -0.68 | -0.152 | -0.283 | -0.295 | 0.0135 | -0.388
O=C(NCc1ccc(F)cc1)[C@H]1C[C@H]2C(=O)N3CCC[C@H]3C(=O)N2[C@H]1c1ccc(O)cc1 | 0.605 | -0.294 | -0.292 | -1.62 (inactive) | -0.0335 | -0.73 | 0.192 | -0.423 | 0.889 | -0.964 | -0.512 | 0.85 | 0.124 | -0.178 | -0.386 | -0.176 | -0.366 | -0.344 | 0.424 | -0.374
CCCC=C(CCC)[C@@H](NC(=O)OCC(C)C)c1ccc(C(=O)OC)cc1 | 0.458 | -0.315 | -0.411 | -2.36 (inactive) | 0.674 | 0.788 | 0.471 | 0.414 | 0.85 | -0.155 | 0.903 | -1.02 | 0.66 | 0.059 | -0.307 | -0.217 | -0.138 | -0.0496 | 0.0246 | -0.376
CC(C)C(O)C1C=CC2C(=O)NC(=O)C2N1Nc1ccccn1 (stereo not given) | 1.09 | 0.886 | 0.542 | 1.02 (inactive) | 0.109 | 0.352 | -0.216 | 0.401 | -0.0362 | 1.4 | 0.927 | -0.43 | 0.108 | 0.0802 | -0.187 | 0.009 | -0.0793 | 0.116 | 0.325 | 0.631
CN1C(=O)C2C(C1=O)C1C=C(c3ccc(CO)cc3)C2C(C2CC2)N1C (stereo not given) | 0.028 | -0.152 | 0.0977 | -0.0431 (inactive) | 0.192 | 0.249 | 0.35 | -0.463 | -0.143 | 0.304 | 0.208 | 0.203 | 0.0075 | 0.0024 | 0.103 | -0.0664 | -0.138 | -0.0606 | 0.149 | 0.219
C=C(CCCC)/C(=C/C[C@H](OC(C)=O)c1cccc(OCCO)c1)c1cnc2ccccc2c1 | 0.989 | -0.149 | -0.0497 | -0.142 (inactive) | -0.252 | -0.31 | 0.228 | 0.234 | 0.0193 | 1.83 | -0.114 | -2.3 | -0.234 | -0.437 | -0.896 | -0.0684 | 0.0723 | 0.0664 | 0.558 | 0.387
C=CCNC(=O)[C@H]1[C@@H]2C(=O)O[C@@H](c3ccccc3)[C@@H](c3ccccc3)N2[C@@H](c2ccccc2OCCO)[C@]12C(=O)N(C(=O)OCCOC)c1ccc(C#Cc3ccc(OC)cc3)cc12 | 0.801 | 0.256 | 0.581 | 0.522 (inactive) | 0.654 | 1.06 | 0.301 | 0.0527 | -0.163 | 0.032 | 1.39 | -2.79 | 0.342 | 1.39 | 0.37 | -0.152 | -0.0011 | 0.254 | 0.143 | 1.3
CCCCCC1=C2CNC(CC(C)C)(C(=O)OC)C=C2C(C)C1=O (stereo not given) | 0.452 | 0.72 | 0.952 | 5.08 (inactive) | 0.071 | -0.361 | -0.73 | -0.403 | -0.756 | 1.23 | 1.2 | -0.897 | -0.869 | 1.64 | 1.22 | -0.0165 | 1.16 | 0.154 | 0.932 | 0.195
